In the library only some 11% were active in any assay of this set; here they are far more common.
CBFb-RUNX1 inh – blocks binding between human CBF-beta and RUNX1; Potency, µM (top dose mostly 59.8 µM), inactives show top-dose activity, negative = inhibition, most hits filed as inhibitors; 230,000 tested, under 10 active; AlphaScreen CBFb-His/RUNX1-biotin binding, biochemical; Q01196+Q13951; further: % of control where 0% means no effect
Target sequence (Q01196 whole entry, looked up): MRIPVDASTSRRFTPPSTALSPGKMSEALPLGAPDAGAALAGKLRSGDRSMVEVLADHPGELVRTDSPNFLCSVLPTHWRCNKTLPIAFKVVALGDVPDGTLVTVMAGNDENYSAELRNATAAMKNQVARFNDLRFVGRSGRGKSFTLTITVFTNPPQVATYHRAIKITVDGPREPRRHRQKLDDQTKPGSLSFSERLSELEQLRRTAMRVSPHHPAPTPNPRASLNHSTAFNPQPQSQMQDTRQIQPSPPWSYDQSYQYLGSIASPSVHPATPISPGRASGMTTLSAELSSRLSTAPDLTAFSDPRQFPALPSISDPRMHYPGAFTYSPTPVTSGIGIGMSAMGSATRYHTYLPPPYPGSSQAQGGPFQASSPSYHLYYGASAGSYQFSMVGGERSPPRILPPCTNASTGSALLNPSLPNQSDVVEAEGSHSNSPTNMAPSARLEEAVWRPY
Target sequence (Q13951 whole entry, looked up): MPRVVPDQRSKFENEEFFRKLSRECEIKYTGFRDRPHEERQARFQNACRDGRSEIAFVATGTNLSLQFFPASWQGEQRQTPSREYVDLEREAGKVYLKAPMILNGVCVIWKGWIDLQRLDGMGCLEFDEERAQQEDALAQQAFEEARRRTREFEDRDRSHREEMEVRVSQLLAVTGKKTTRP
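CBF-beta (His) and RUNX1 (biotin), 30 nM each; 20 min preassociation; + compound, 15 min; + beads 50 ng each (Ni, streptavidin), 90 min; RT; AlphaScreen read.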
HPGD block – blocks human HPGD enzyme activity | purified HPGD, NADH fluorescence kinetic, PGE2 substrate | P15428 | actives 4.3% (n = 150,000) | Potency, µM, for the others: top-dose activity change, negative = inhibition, usual class: inhibitors; active means well fitted inhibition curve with a large enough effect, not every such curve was filed as active; inconclusive means small, poorly fitted or top-dose-only effect, or another doubt; inactive means no such curve, though single readings can be large or run the other way; further: potency means the concentration at half of the fitted maximal effect; on the % scale 0 is the no-effect control and ±100 the full control effect
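20 nM HPGD preincubated 15 min at room temperature with compound in 50 mM Tris-HCl pH 8, 0.01% Tween 20. Started with 1 mM NAD+ and 30 uM prostaglandin E2; NADH fluorescence (360/450 nm) read 5 times over 30-s intervals, last minus first.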
ALDH1A1 inh – blocks purified human ALDH1A1 activity; Potency, µM (doses to about 75.3 µM), without a hit: at the highest dose activity, negative = inhibition, usual class: inhibitors; AID 1030; actives 7.3% (n = 220,000); P00352; Purified ALDH1A1, NADH fluorescence, propionaldehyde substrate; active means well fitted inhibition curve with a large enough effect, not every such curve was filed as active; inconclusive means small, poorly fitted or top-dose-only effect, or another doubt; inactive means no such curve, though single readings can be large or run the other way;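 further: potency means the concentration at half of the fitted maximal effect; plate controls were no enzyme wells and a reference inhibitor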
PNC assembly inh – blocks assembly of the perinucleolar compartment | AID 2417 | activity change (PNC), negative = inhibition, % at 10 µM | actives 3.1% (n = 140,000) | PC3M PTB-GFP, PNC prevalence imaging, 16 h; active compounds read low;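 active means readout at or below -70, meaning at least 70% loss of cells showing the perinucleolar compartment, a nuclear body marking cancer cells; inconclusive means readout between -30 and a set limit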;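 further: plate controls were DMSO wells for no effect and camptothecin positive control wells for full effect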
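Compounds are pinned in duplicate onto adhered PC3M cells stably expressing GFP-tagged PTB and incubated 16 h at 37 C. Cells are then fixed, nuclei stained with Hoechst, and PNC-positive cells counted.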
HttQ103 aggreg – inhibitors of mutant huntingtin aggregate formation in PC12 cells | PC12 HttQ103-GFP aggregates, Acumen cytometry, 40 h | Potency, µM (series often up to 46.1 µM), inactives show at the highest dose activity change, negative = inhibition, hits mostly inhibitors | actives 1.1% (n = 220,000) | AID 1688; further: potency means the concentration at half of the fitted maximal effect; on the % scale 0 is the no-effect control and ±100 the full control effect; nearly all actives have a fitted effect of over 60% in size
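Using laser scanning cytometry, GFP-positive aggregates were counted after lysis of PC12 cells induced with 100 nM tebufenozide to express HTT exon 1 Q103–GFP. Compounds were tested in titration.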
HTT ATP protect – protects HTT-Q103 PC12 cells, measured by ATP. PC12 HTT-Q103 induced, cytoprotection, ATP luminescence, 40 h. AID 1471. Potency, µM (titrated, usually from 56.4 µM), for the others: cytoprotection (ATP increase), actives largely listed as activators. actives 0.14% (n = 230,000); further: potency means the concentration at half of the fitted maximal effect; % of control where 0% means no effect; nearly all actives have a fitted effect of over 45% in size
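Compounds added alongside 100 nM tebufenozide, which induces toxic Q103 huntingtin exon 1-GFP in stable PC12 cells; surviving cells quantified by luminescent ATP measurement. Medium: phenol red-free DMEM, 5% equine and 5% calf serum.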
Active calls of the source: *; ? = inconclusive; . = not tested or not shown; [ ] = remark or other dose. Unless noted, the call rests on the fitted dose curve; in most records, active means well fitted curve in the direction sought with a large enough effect; inconclusive means small, poorly fitted or top-dose-only effect, or another doubt; inactive means no such curve, though single readings can be large; an effect the other way counts as inactive or inconclusive.

SMILES | CBFb-RUNX1 inh | HPGD block | ALDH1A1 inh | PNC assembly inh | HttQ103 aggreg | HTT ATP protect
O=Cc1ccc(N2CCCC2)c(F)c1 | -7.8% | -15.3% | 1.58µM* | ? | 3.0%[9.22 µM] | -2.7%
Oc1ccc2ccccc2c1Cc1c(O)ccc2ccccc12 | . | -9.7% | 16.0%[13.5 µM] | . | . | 10.3%[10 µM]
CCOC(=O)C1(CCc2ccccc2)CCN(C(=O)CCc2cnccn2)CC1 | 4.9% | . | ? | . | 16.9%[9.22 µM] | 2.1%[10 µM]
CC(C)(C)n1ncc(Oc2ccccc2[N+](=O)[O-])c(Cl)c1=O | -2.8% | ? | 5.7% | -26.5 | 12.6µM* | .
CN(C)/C=C/c1c([N+](=O)[O-])c2ccc(O)cc2n1-c1ccccc1 | -29.2% | . | -15.4% | . | -32.5%[9.22 µM] | 7.3%[10 µM]
COc1ccc(N(CC(=O)N/N=C(\C)CCc2ccccc2)S(=O)(=O)c2ccc(C)cc2)cc1 | 0.4% | . | . | . | 10.9%[9.22 µM] | 3.55µM*
Brc1cc2c(cc1/C=N/Nc1nc(N3CCOCC3)nc(N3CCOCC3)n1)OCO2 | -1.5% | -14.7% | 20µM* | -26.2 | 6.7% | 1.2%[10 µM]
N#CC1=C(N)C(C#N)(C#N)C(c2cccnc2)C2CCCC=C12 (centres undefined) | 5.4% | -27.9% | ? | 3.5 | -52.2% | -4.7%
COc1ccc(S(=O)(=O)NCCSCc2ccccc2C)cc1Br | 1.4% | 28.2µM* | 25.1µM* | 5.8 | -14.3% | -25.9%
O=C1NC(c2cc(Cl)cc([N+](=O)[O-])c2O)Nc2ccccc21 (centres undefined) | -6.2% | . | ? | . | -12.7%[9.22 µM] | -15.4%[10 µM]
COc1ccc(CCNC(=O)/C=C/C(=O)O)cc1OC | -0.7% | . | 25.1µM* | . | 26.3%[9.22 µM] | 11.3%
O=C(O)c1oc(C(=O)O)c(C(=O)O)c1C(=O)O | . | -4.3% | 9.0%[13.5 µM] | . | . | 2.6%[10 µM]
CC(=O)N(C[C@@H](C)C(=O)O)c1c(I)cc(I)c(N)c1I | 0.9%[21.7 µM] | -1.4% | -2.6%[20.9 µM] | . | 6.7%[20.6 µM] | -3.4%[40.3 µM]
COc1ccc(C(=O)NC(=S)NCCc2ccccc2)cc1 | -9.1% | . | 14.1µM* | . | -12.5% | -46.5%
O=C(O)CC1Sc2ccccc2NC1=O (centres undefined) | 0.0% | -12.1% | -13.3% | 17.0 | 20.9% | -27.0%
COc1ccc(CNC(=O)NC2CCCCC2)cc1 | 3.3% | -14.9% | 7.3% | ? | 23.3% | -25.0%
N#Cc1c(/N=C/c2ccco2)sc2c1CCC2 | -8.9% | -6.9% | -4.6% | 38.0 | -7.7% | 5.0%
Cn1c(=O)c(C(=O)Nc2cccnc2)c(O)c2ccccc21 | . | . | . | . | . | -21.8%[10 µM]
CCOC(=O)CCCCC(=O)c1[nH]c(=O)[nH]c1CSc1nc(-c2ccccc2)c(C#N)c(=O)[nH]1 | -12.8% | 20µM* | 7.94µM* | 44.7 | -22.0% | -9.8%
Cc1ccc(NC(=O)CN(C)CC(=O)Nc2ccccc2-c2ccccc2)cc1 | 6.9% | . | 14.1µM* | . | -0.8% | -17.8%
CCOC(=O)c1cnc(SCC(=O)OC)nc1N | 5.2% | . | -0.8% | . | 12.5%[9.22 µM] | 25.9%[10 µM]
Cc1cc(C(=O)c2ccc(Cl)cc2)c(NC(=O)CCl)s1 | -20.6% | -8.2% | 0.891µM* | 33.0 | ? | 12.5%[10 µM]
CS(=O)(=O)N1CCC2(CCN(c3ccccn3)CC2)CC1 | . | -20.2% | ? | . | . | 6.3%
O=C(CCNS(=O)(=O)c1cccc2nsnc12)NC1CCN(Cc2ccccc2)CC1 | 3.1% | -19.4% | 5.3% | -112.1* | -6.3% | 8.3%[10 µM]
Cc1cc(C(=O)CC#N)c(C)n1-c1ccc(OC(F)F)cc1 | -6.7% | -7.2% | 7.9% | -8.2 | 8.91µM* | 1.7%[10 µM]
CCc1ccc(C(=O)Nc2ccc(OC)c(S(=O)(=O)N3CCOCC3)c2)cc1 | -4.4% | . | ? | . | 2.4% | -2.1%
CCN(CC)S(=O)(=O)c1ccc(N2CCOCC2)c(NS(=O)(=O)c2ccc(C)c(C)c2)c1 | -5.1% | -5.2% | 0.891µM* | -4.1 | 9.9% | 18.7%[1.9 µM]
Cc1nn(-c2ccccc2)c(C)c1/C=C/C(=O)OCC(=O)Nc1ncc(C(F)(F)F)cc1Cl | 1.3% | ? | ? | -113.4* | -9.0% | .
COC(=O)/C=C/c1cccc(N(Cc2ccc(-c3ccc(N(C)C)cc3)cc2)C(=O)C2CCCCC2)c1 | 2.7% | . | . | . | . | .
C=CCN=C(CC)C1=C(O)CCCC1=O | 5.2% | . | 0.2% | -108.6* | 18.1% | -10.3%[0.074 µM]

Source: PubChem BioAssay (National Center for Advancing Translational Sciences (NCATS))
